Source: PubChem (Broad Institute)
Only some compounds are listed: those with a hit (about 6.7% of all), similar ones and a draw of the others.
C diff growth: C. difficile growth inhibitors, primary screen, HTS | Clostridium difficile clinical isolate growth, OD600, 24 h; active compounds read low | growth activity, negative = inhibition, % at 16 µg/mL (by protocol) | 86,000 tested, 0.25% active;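 active = mean growth activity at or below -80% and every replicate also at or below -80%; inconclusive = mean at or below -80% but some replicate above -80%; inactive = mean growth activity above -80%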;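 note: 0% = DMSO wells and -100% = levofloxacin 16 µg/mL wells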
T cruzi growth-1: T. cruzi intracellular proliferation inhibitors, primary screen, cell-based, beta-gal Tulahuen parasites, NIH3T3 host, luminescence; AID 624255, 2012; inhibition, % at 8.34 µM; T. cruzi beta-gal in NIH3T3, GalScreen luminescence, 90 h; 77,000 tested, 5.9% active;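 active = mean inhibition above about 93%, with at least 55% of replicates each passing it, limit read from the data, passing the limit was not always enough; inconclusive = only one of those two conditions holds; inactive = neither condition holds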
Pf Dd2 inh: P. falciparum Dd2 growth inhibitors, primary screen, SYBR Green fluorescence, single dose replicates; 72 h; active compounds read low; activity change, % at 10 µM; 94,000 tested, 2.3% active; AID 1159554, 2015; in the data active = activity change below about -80%; inconclusive = no clear call, values can overlap the other calls
T cruzi growth-2: T. cruzi intracellular proliferation inhibitors, confirmation, cell-based, NIH3T3 host, beta-gal parasite, luminescence, cherry-pick; shares compounds with T cruzi growth-1; T. cruzi beta-gal in NIH3T3, GalScreen luminescence, 90 h; inhibition, % at 8.35 µM; 5,600 tested, 72% active; AID 651739, 2012;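 active = mean replicate inhibition above about 95% and at least 55% of replicates individually reaching it, limit read from the data; inconclusive = only one of the two criteria is met; inactive = neither criterion is met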
T cruzi growth-3: inhibitors of intracellular T. cruzi replication, confirmation, NIH3T3 host cells, beta-gal parasites, cherry-pick, set 2; inhibition, % at 2.09 µM; 5,600 tested, 21% active; shares compounds with T cruzi growth-1; T. cruzi beta-gal in NIH3T3, GalScreen luminescence, 90 h;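 active = mean inhibition above about 95%, with at least 55% of replicates also reaching it, limit read from the data; inconclusive = meets just one of the two conditions; inactive = meets neither condition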;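 note: plate controls were neutral control median for no effect and positive control median for full effect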
3T3 cytotox: cytotoxicity in mouse NIH/3T3 fibroblasts, confirmation, cytotoxicity control for T. cruzi proliferation inhibitor project, cell-based, cherry-pick, single point; shares compounds with T cruzi growth-1; NIH/3T3 viability, CellTiter-Glo ATP luminescence, 90 h; cytotoxicity (signal decrease), % at 8.35 µM; 5,600 tested, 14% active; AID 651742, 2012;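 active = mean signal decrease across replicates above about 35% based on untreated-well scatter, with enough replicates individually passing, limit read from the data; inconclusive = no rule stated though some were filed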;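 note: 0% = median of neutral control wells and 100% = median of positive control wells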
NIH3T3 tox 2: NIH/3T3 fibroblast cytotoxicity, confirmation, cytotoxicity control, cell-based, cherry-pick, single point, set 2. shares compounds with T cruzi growth-1. NIH/3T3 viability, CellTiter-Glo ATP luminescence, 90 h. inhibition, % at 24.9 µM. 5,600 tested, 56% active;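 active = mean loss of cell viability signal at or above a set limit, and enough replicates individually reaching it; inconclusive = meets only the mean limit or only the replicate share; inactive = meets neither condition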;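 note: 0% = median of neutral control wells and 100% = median of positive control wells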
An asterisk follows results filed as active.

How did N#C[C@@H]1[C@@H](c2ccc(C3=CCCCC3)cc2)[C@@H](CO)N1C(=O)c1ccccn1 do in these assays?
C diff growth: 7.3; T cruzi growth-1: 101.6*; Pf Dd2 inh: -2.0; T cruzi growth-2: 71.7; T cruzi growth-3: 2.6; 3T3 cytotox: -7.2; NIH3T3 tox 2: 4.8

Results for CCC(=O)N[C@@H]1C=C[C@@H](CC(=O)NCC2CC2)O[C@H]1CO ?
Pf Dd2 inh: 28.7

What do the screens show for `C[C@@H]1CCCCO[C@@H](CN(C)Cc2ccccc2)[C@H](C)CN([C@H](C)CO)C(=O)c2cc(NC(=O)Nc3ccc4c(c3)OCO4)ccc2O1`?
C diff growth: 8.8; T cruzi growth-1: 94.6; Pf Dd2 inh: -79.1

Results for O=C(C[C@H]1CC[C@H]2[C@@H](COC[C@@H](O)CN2C(=O)Nc2ccc(Cl)c(Cl)c2)O1)NCc1ccc(F)cc1 ?
C diff growth: -52.9; T cruzi growth-1: -49.4; Pf Dd2 inh: -7.6

How did CN(C)C(=O)c1ccc(-c2ccc([C@@H]3[C@H](CO)N4CCCCN(C(=O)C5CCCC5)C[C@@H]34)cc2)cc1 do in these assays?
C diff growth: -5.6; T cruzi growth-1: 100.0*; Pf Dd2 inh: -28.5; T cruzi growth-2: 86.9; T cruzi growth-3: 85.8; 3T3 cytotox: 7.9; NIH3T3 tox 2: 14.9

What do the screens show for `CCC(=O)N1CCCCN2[C@H](CO)[C@@H](c3ccc(C#Cc4ccccc4F)cc3)[C@H]2C1`?
C diff growth: -9.3; T cruzi growth-1: 112.1*; Pf Dd2 inh: -23.3; T cruzi growth-2: 101.7*; T cruzi growth-3: 46.6; 3T3 cytotox: 33.8; NIH3T3 tox 2: 103.9*

Results for CCCC#Cc1ccc2c(c1)O[C@@H](CN(C)CC1CC1)[C@@H](C)CN([C@@H](C)CO)S2(=O)=O ?
T cruzi growth-1: 31.0; Pf Dd2 inh: -61.7

How did COc1ccc2c3c([nH]c2c1)[C@H](CO)N(C(=O)C1CCOCC1)CC31CN(C)C1 do in these assays?
Pf Dd2 inh: 29.0

What do the screens show for `CC(C)NC(=O)Nc1ccc2c(c1)C(=O)N([C@H](C)CO)C[C@@H](C)[C@@H](CN(C)Cc1ccccc1)OCCCC[C@@H](C)O2`?
C diff growth: 4.5; T cruzi growth-1: 35.6; Pf Dd2 inh: 31.1

Results for COc1ccccc1C#Cc1ccc([C@H]2[C@@H](CO)N3CCCCN(C(=O)C4CCC4)C[C@H]23)cc1 ?
C diff growth: -1.2; T cruzi growth-1: 92.0; Pf Dd2 inh: -39.6

How did C[C@H]1CN([C@@H](C)CO)C(=O)Cc2cc(NC(=O)Cc3cn(C)c4ccccc34)ccc2O[C@@H]1CN(C)Cc1ccc(C(=O)Nc2ccccc2N)cc1 do in these assays?
C diff growth: -1.2; T cruzi growth-1: 84.2; Pf Dd2 inh: -57.6

Results for CCC(=O)N[C@H]1C=C[C@H](CC(=O)NCC2CC2)O[C@@H]1CO ?
C diff growth: -0.3; Pf Dd2 inh: -6.3

How did O=C(C[C@H]1C[C@H]2c3cc(NC(=O)c4ccc5c(c4)OCO5)ccc3O[C@H]2[C@@H](CO)O1)NCc1ccc(Cl)cc1 do in these assays?
C diff growth: 3.4; T cruzi growth-1: 1.4; Pf Dd2 inh: -24.8

Results for CN1CCN(C(=O)C[C@@H]2CC[C@H]3[C@@H](COc4ccc(NC(=O)C5CCCCC5)cc4C(=O)N3C)O2)CC1 ?
C diff growth: 4.8; T cruzi growth-1: -56.2; Pf Dd2 inh: 0.0

What do the screens show for `COc1cccc(S(=O)(=O)N[C@@H]2CC[C@@H](CCn3cc(-c4ccccn4)nn3)O[C@@H]2CO)c1`?
C diff growth: 7.5; T cruzi growth-1: 108.0*; Pf Dd2 inh: -20.9; T cruzi growth-2: 48.5; T cruzi growth-3: -10.4; 3T3 cytotox: 12.6; NIH3T3 tox 2: 22.6

How did COc1ccc(NC(=O)N(C)C[C@H]2OCCCC[C@@H](C)Oc3ccc(NS(=O)(=O)c4ccc(Cl)cc4)cc3C(=O)N([C@H](C)CO)C[C@@H]2C)cc1 do in these assays?
C diff growth: -10.4; T cruzi growth-1: 65.8; Pf Dd2 inh: -20.0

Results for C[C@H](CO)N1C[C@H](C)[C@H](CN(C)Cc2ccc(C(F)(F)F)cc2)Oc2ccc(NC(=O)CCN3CCOCC3)cc2CC1=O ?
C diff growth: 5.4; T cruzi growth-1: inconclusive; Pf Dd2 inh: -1.7; T cruzi growth-2: -41.7; T cruzi growth-3: 19.0; 3T3 cytotox: -5.3; NIH3T3 tox 2: 2.7

Results for COc1ccccc1C#Cc1cnc2c(c1)C(=O)N([C@H](C)CO)C[C@@H](C)[C@H](CN(C)C(=O)c1ccc3c(c1)OCO3)O2 ?
C diff growth: 9.3; Pf Dd2 inh: -55.2

What do the screens show for `O=C(c1ccc(F)cc1)N1C[C@@H]2N[C@H](C1)C2c1ccc(-c2ccccc2F)cc1` (stereo partly drawn)?
C diff growth: 70.9; Pf Dd2 inh: -32.4

How did C[C@H](CO)N1C[C@H](C)[C@@H](CN(C)S(=O)(=O)c2ccc(F)cc2)Oc2ncc(C#CC3CCCCC3)cc2C1=O do in these assays?
C diff growth: 5.4; T cruzi growth-1: 85.5; Pf Dd2 inh: -38.6

How did O=C(Nc1cccc(F)c1)N[C@H]1CC[C@@H](CCNS(=O)(=O)c2cccc(Cl)c2)O[C@@H]1CO do in these assays?
T cruzi growth-1: 15.9; Pf Dd2 inh: -18.9

How did CC(C)NC(=O)N1[C@H](CO)[C@@H](c2ccc(C#CC3CCCC3)cc2)[C@@H]1C#N do in these assays?
C diff growth: 0.9; T cruzi growth-1: 98.5*; Pf Dd2 inh: -21.6; T cruzi growth-2: 102.8*; T cruzi growth-3: 37.2; 3T3 cytotox: -7.0; NIH3T3 tox 2: 10.8

Results for Cc1ccc(-c2ccc3c(c2)O[C@@H](CN(C)Cc2ccccc2)[C@@H](C)CN([C@H](C)CO)S3(=O)=O)cc1 ?
C diff growth: -1.2; T cruzi growth-1: 114.5*; Pf Dd2 inh: -44.0; T cruzi growth-2: 83.9; T cruzi growth-3: 102.7*; 3T3 cytotox: 4.1; NIH3T3 tox 2: 102.8*

How did C[C@H]1CN([C@@H](C)CO)S(=O)(=O)c2ccc(/C=C/c3ccccc3)cc2O[C@@H]1CN(C)C(=O)c1ccc2c(c1)OCO2 do in these assays?
C diff growth: 1.6; T cruzi growth-1: 118.5*; Pf Dd2 inh: -63.1; T cruzi growth-2: 104.3*; T cruzi growth-3: 61.1; 3T3 cytotox: 30.4; NIH3T3 tox 2: 38.5*
